The values below come from PubChem BioAssay AID2315 (National Center for Advancing Translational Sciences (NCATS), 2010).

Among all 290,000 compounds or so, about 27,000 (9.3%) were called active. Rule as the data show it: active = inhibition mostly above about 28% (no sharp cut-off); inactive = mostly below about 43%. The list comes from a sample in which actives are over-represented; it also holds similar structures and randomly drawn compounds.

A short description of this assay: A qHTS for Small Molecule Inhibitors of Shiga Toxin. Also: 0% is about no effect. The conditions noted are these: Vero cells, Shiga toxin protein synthesis inhibition reporter; at 38.7 µM, active compounds read high.
Regarding `CC(C)c1nnc(NC(=O)C2CC(=O)N(CCc3ccc(F)cc3)C2)s1` (stereo not given), the inhibition (as a rule, the drop in the measured response relative to a control, in per cent) was -7.25% (inactive).

For `CC(=O)Nc1ccc(NC(=O)CN2C(=O)COc3ccc(S(=O)(=O)N4CCCCC4)cc32)cc1`, the inhibition is -6% (inactive).

As for `O=C(CSc1nccc(=O)[nH]1)Nc1ccc(N2CCOCC2)c(Cl)c1`, the inhibition is -5.56% (inactive).

`Cc1cccc(C(=O)Nc2nnc(Cc3c[nH]c4ccccc34)s2)c1`: the inhibition was -6.89% (inactive).

Turning to `Cc1c(C(=O)Nc2ccccc2)sc2nc3n(c(=O)c12)CCCCC3`, the inhibition is 95.7% (active).

As for `O=C(c1cnn2ccccc12)N1CCc2ccccc21`, the inhibition was 97.7% (active).

Regarding `COc1ccc(-c2n[nH]c3c2CN(C(=O)c2ccc(F)cc2)CC3)cc1`, the inhibition is -7.56% (inactive).

In the case of `N#Cc1nc(Cc2cccc3ccccc23)oc1NCc1ccc2c(c1)OCO2`, the inhibition was 12.3% (inactive).

`O=C(Nc1ccc2c(c1)OCCO2)c1ccncc1`: the inhibition was 117% (active).

Turning to `COc1ccc(C)cc1NC(=O)Nc1ccccc1SC`, the inhibition was -0.581% (inactive).

`NC(=O)c1ccccc1N=Cc1ccc2ccccc2c1`: the inhibition was 69.3% (inactive).

In the case of `Cc1nn(-c2ccccc2)c(Cl)c1/C=C/C(=O)c1ccc(O)cc1`, the inhibition was 37.6% (inactive).

`COc1ccc(/C=N/Nc2nc3ccccc3c(=O)[nH]2)cc1`: the inhibition was 60.8% (active).

Turning to `Cc1[nH][nH]c(=O)c1C(c1ccc2c(c1)OCO2)c1c(C)[nH][nH]c1=O`, the inhibition was -5.46% (inactive).

`COc1ccc(/C=N/OCc2ccccc2C#N)c(OC)c1`: the inhibition was 70.8% (active).

Consider `COc1ccc(N(CC(=O)NCc2ccc(F)cc2)C(=O)CCC(=O)Nc2nccs2)cc1`, for which the inhibition is -15.4% (inactive).

Turning to `N#Cc1cccc(CSc2ncnc(N)n2)c1`, the inhibition is 3.32% (inactive).

Regarding `O=C(c1cccc(Cl)c1)N1CCN(Cc2ccccc2)CC1`, the inhibition was -19.8% (inactive).

Turning to `COc1ccc(CCNS(=O)(=O)c2cn(C)nc2C)cc1`, the inhibition is 16.1% (inactive).

For the compound `CCCc1cc(=O)oc2c(C)c(OCC(=O)Nc3ccccn3)ccc12`, the inhibition was 97.8% (active).

As for `COc1ccc(C(=O)CCC(=O)Nc2cccnc2)c(OC)c1`, the inhibition is -20.3% (inactive).

In the case of `CCCn1c(=N)n(CC(=O)c2ccc(Cl)c(Cl)c2)c2ccccc21`, the inhibition is -3.46% (inactive).

Regarding `CCCNC(=O)CCc1c(C)nc2c(c(C)nn2-c2ccccc2)c1C`, the inhibition is -16.2% (inactive).

With `CC(=O)c1ccc(NC(=O)CCc2nnc3ccc(NCc4ccco4)nn23)cc1`, the inhibition is 49.7% (active).

With `Cc1ccc(Nc2nc(Cl)c(C=O)s2)cc1`, the inhibition is 39.5% (active).

With `Cc1ccc(NC(=O)C2CC2c2ccccc2)cc1` (stereo not given), the inhibition is 32% (active).

For the compound `Cc1ccsc1C(=O)N/N=C/c1ccc([N+](=O)[O-])cc1`, the inhibition was 64% (active).

Take `COCCCN1C(=O)C(=O)/C(=C(/O)c2ccc(S(=O)(=O)N3CCOCC3)cc2)C1c1ccc(F)cc1` (stereo not given): the inhibition was -3.02% (inactive).

With `CNC(=O)c1ccc2nc(NC(C)=O)sc2c1`, the inhibition is 45.1% (active).

On to `CC(=O)c1ccc(NC(=O)c2cc(-c3cccs3)on2)cc1`, for which the inhibition is 35.3% (inactive).

Consider `COc1ccc(-n2nc3c(N4CCC(C(=O)NCc5ccccc5)CC4)nnc(C)c3c2C)cc1`, for which the inhibition was -7% (inactive).

For `CCNC(=O)Nc1ccc(S(=O)(=O)Nc2cnc(C)nc2C)cc1`, the inhibition was -5.43% (inactive).

`CCn1c(CC(=O)Nc2ccccc2)nnc1SCC(=O)N1CCOCC1`: the inhibition is -10.2% (inactive).

`NC(=O)COc1ccccc1C(=O)NC12CC3CC(CC(C3)C1)C2`: the inhibition is -4.22% (inactive).

In the case of `O=C(Nc1ncc([N+](=O)[O-])s1)C1COc2ccccc2O1` (stereo not given), the inhibition is 93.4% (active).

For the compound `Cc1cc(C)nc(N/N=C/c2c(CO)cnc(C)c2O)n1`, the inhibition was 3.16% (inactive).

On to `COc1ccccc1OCc1ccc(C(=O)N2CCN(C)CC2)o1`, for which the inhibition is 10.1% (inactive).

As to `Cn1cc(CCC(=O)NC2CC2)c2ccccc21`, the inhibition is 11.7% (inactive).

In the case of `O=C(c1cc(COc2cccc(C(F)(F)F)c2)on1)N1CCSCC1`, the inhibition is 26.5% (inactive).

In the case of `O=C(Cn1cc(C(=O)c2cccs2)c2ccccc21)NCc1cccs1`, the inhibition was 16.3% (active).

As to `Cc1ccccc1NC(=O)CN1C(=O)N/C(=C\c2cccn2-c2cccc(C(=O)O)c2)C1=O`, the inhibition is -13.8% (inactive).

Regarding `CCOc1cc(/C=N/Nc2cc(C)nc3ccc(C)cc23)ccc1O`, the inhibition was 16.6% (inactive).

Turning to `O=C(CN(Cc1ccccc1)C(=O)CCC(=O)Nc1ccccn1)NCCc1ccccc1`, the inhibition is -11.7% (inactive).

As to `COc1ccc(CCNC(=O)CN2C(=O)COc3ccc(S(=O)(=O)N4CCCC4)cc32)cc1OC`, the inhibition was 22.2% (inactive).

On to `COc1nc(NCc2ccc(Cl)cc2)nc(OC)n1`, for which the inhibition was 45.3% (inactive).

Consider `O=C(CCn1c(=S)[nH]c2cc3c(cc2c1=O)OCO3)NCc1ccc(Cl)cc1`, for which the inhibition is 1.66% (inactive).

For `CCOc1ccc(CN2CCN(Cc3ccc4cc(F)ccc4n3)CC2CCO)cc1` (stereo not given), the inhibition was -9.76% (inactive).

For `Cn1sc(NC(=O)c2ccccc2)nc1=O`, the inhibition is 33.6% (inactive).

With `COc1ccc(NC(=O)CSCc2ccc([N+](=O)[O-])cc2)cc1OC`, the inhibition is -3.27% (inactive).

Regarding `O=C(CSc1ccsc1[N+](=O)[O-])N1CCCCC1`, the inhibition was 6.79% (inactive).

Turning to `Cc1cccc(NC(=O)N2CCCCCC2)c1C`, the inhibition is 46.2% (inactive).

As to `Cc1ccc(CC(=O)Nc2cccc(C#N)c2)cc1`, the inhibition is 25.6% (inactive).

In the case of `Cc1c(CN2CCC(n3nccc3NC(=O)CCc3ccccc3)CC2)cnn1C`, the inhibition was 4.45% (inactive).

`CS(=O)(=O)N(CC(=O)N1CCOCC1)c1cccc(Cl)c1Cl`: the inhibition was 1.97% (inactive).

For the compound `O=C(CNC(=O)c1ccc(-c2ccccc2)cc1)OCc1ccc(Cl)cc1`, the inhibition is -7.89% (inactive).

As to `Cc1cc(C(=O)Nc2c(C)n(C)n(-c3ccccc3)c2=O)cs1`, the inhibition was -6.98% (inactive).

For the compound `O=C(CN1CCN(S(=O)(=O)c2cc(Cl)ccc2Cl)CC1)c1ccc(O)c(O)c1`, the inhibition was -3.28% (inactive).

In the case of `CS(=O)(=O)c1ccc2nc(NC(=O)C3C4C=CC(C4)C3C(=O)O)sc2c1` (stereo not given), the inhibition is 14.8% (inactive).

As for `CCC(C)NC(=O)c1ccc(N2CCC3(CC2)OCCO3)c([N+](=O)[O-])c1` (stereo not given), the inhibition is 50.1% (active).

For the compound `S=C(NCc1ccco1)Nc1ccc2c(c1)OCCO2`, the inhibition was 69.3% (active).

As to `CC1CCN(C(=O)/C(=C\c2ccccc2)NC(=O)c2ccccc2)CC1`, the inhibition is 5.08% (inactive).

In the case of `Cc1cc(S(=O)(=O)N2CCOCC2)ccc1OCC(=O)N1CCOCC1`, the inhibition was 26.1% (inactive).

Take `N#C/C(=C\c1cccnc1)C(=O)Nc1ccc(SC(F)F)cc1`: the inhibition is 36.4% (inactive).

For the compound `CN1CCN(CCCCOc2cccc3ccccc23)CC1`, the inhibition was 29.7% (inactive).

In the case of `COCc1cc(C)n(CC(=O)NCC2CCCO2)c(=O)c1C#N` (stereo not given), the inhibition was -20.7% (inactive).

Consider `CC(C)c1nc2cc(C(=O)NC(C)c3cnn(C)c3)ccc2o1` (stereo not given), for which the inhibition is 20.7% (inactive).

As for `CC(NC(=O)Nc1ccc2c(c1)OCO2)c1ccncc1` (stereo not given), the inhibition was 19.2% (inactive).

As to `CC(=O)Nc1cccc(-c2cnc3ccccc3n2)c1`, the inhibition was 116% (inactive).

Consider `COc1ccccc1C(=O)N/C(=C/c1ccco1)C(=O)Nc1ccc(C(=O)O)cc1`, for which the inhibition is -2.72% (inactive).

Take `Cc1cccc(N2CCN(Cc3nc(C4CC4)no3)CC2)n1`: the inhibition was 18.6% (inactive).

Regarding `COc1ccc(-c2nc3n(c(=O)c2C#N)CCS3)c(OC)c1`, the inhibition was -7.88% (inactive).

For `CCCC(C)NC(=O)C1CCN(C(=O)C2CC(=O)N(c3ccc(C)cc3)C2)CC1` (stereo not given), the inhibition is 9.21% (inactive).

Turning to `Nc1ccccc1Sc1ccc(C(F)(F)F)cc1[N+](=O)[O-]`, the inhibition is -8.21% (inactive).

Regarding `O=C1C(=O)N(CCN2CCOCC2)C(c2cccc(Cl)c2)/C1=C(/O)c1ccc2c(c1)OCO2` (stereo not given), the inhibition was -5.97% (inactive).

As for `COc1ccc(Cl)cc1NS(=O)(=O)c1cccc(C(=O)NCC2CCCO2)c1` (stereo not given), the inhibition is -3.5% (inactive).

With `COc1ccc(Oc2cn[nH]c2-c2ccc(OC)cc2O)cc1`, the inhibition was -5.45% (inactive).

As to `COc1ccc2oc(=N)c(C(=O)Nc3ccc(Br)cc3)cc2c1`, the inhibition is 14.3% (inactive).

On to `CC(=O)Oc1ccc(C)cc1N1C(=O)c2ccc(C(=O)O)cc2C1=O`, for which the inhibition is 21.4% (inactive).

In the case of `Cc1ccccc1NC(=O)N1CCCC1C(=O)NCc1ccccc1` (stereo not given), the inhibition is -8.06% (inactive).

On to `CCCCNC(=O)CCn1nc(-c2ccc(Cl)cc2)ccc1=O`, for which the inhibition was -6.39% (inactive).

As to `CCOc1ccc2nc(Cl)c(C3CC(c4ccccc4)=NN3C(=O)c3cccs3)cc2c1` (stereo not given), the inhibition is -5.57% (inactive).

For `COc1ccc(-c2oc3ncnc(NCCCO)c3c2-c2ccc(OC)cc2)cc1`, the inhibition is -19.7% (inactive).

With `COc1ccc(C(=O)NCCSc2ccccc2C)cc1`, the inhibition was 47.6% (active).

As to `C[C@@H]1O[C@@H](OC[C@H]2O[C@@H](Oc3cc(O)c4c(c3)O[C@H](c3ccc(O)c(O)c3)CC4=O)[C@H](O)[C@@H](O)[C@@H]2O)[C@H](O)[C@H](O)[C@H]1O`, the inhibition was -8.25% (inactive).

For `COc1cccc(C(=O)Nc2cc3c(cc2Br)OCCCO3)c1`, the inhibition was 95.9% (active).

On to `Fc1cccc2ncnc(OCc3ccccc3)c12`, for which the inhibition is 5.51% (inactive).

For the compound `C/C(=N\NC(=O)Cc1ccc(Cl)cc1)c1ccccn1`, the inhibition is 13.2% (inactive).

Turning to `Cc1ccc(C)c(NC(=O)c2ccc3nccnc3c2)c1`, the inhibition is 19.7% (inactive).

With `CSc1nsc(SCC(=O)Nc2cc(C(=O)O)ccc2C)n1`, the inhibition is -7.57% (inactive).

As to `Cc1ccc(/C=N/NC(=O)CNC(=O)COc2ccccc2)o1`, the inhibition was -15.5% (inactive).

On to `CCCCOC(=O)c1[nH]c(C)c(C(=O)OC)c1C`, for which the inhibition is 94.4% (active).

For the compound `COc1ccc(Cl)cc1NC(=O)CCS(=O)(=O)c1ccc(Br)cc1`, the inhibition was -3.47% (inactive).

Turning to `CCCc1nnc(SCC(=O)Nc2ccc(C(=O)OCC)cc2)o1`, the inhibition was 32.8% (inactive).

As to `Cc1cccn2c(=O)c3cc(C(=O)NC4CCCCC4)sc3nc12`, the inhibition is -2.1% (inactive).

Take `COc1cc(OC)c(C(=O)NC2CCCCCC2)cc1OC`: the inhibition was -10.7% (inactive).
